In PubChem BioAssay one finds composite z-score, z-score and composite Z-score data, which are given here for 6 compounds.

For assay [1], the system named is Human papillomavirus type 1a protein E7 (residues 44-93). The assay can be described thus: small molecules binding HPV E7 44-93 – biochemical, small-molecule microarray, residues 44-93, 635 nm fluorescence, primary screen (AID 1108).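 Further: E7 fragment applied at 1 µg/mL in TBST for 1 h at 4 C; score combines spot fluorescence with its signal to noise ratio.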 Particulars: fluorescence 635 nm, higher = more signal.
Assay [2] is described as follows: hepatitis C replication reporter changes, two-sided – Huh7 cells, luciferase reporter, HCV replication inhibitor project, primary screen (AID 1109).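 Further: huh7 hepatoma cells harbouring a luciferase neomycin HCV replicon reporter; luciferase luminescence as measure of HCV replicon replication; test concentration not given here.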 Conditions: Huh7 HCV replicon luciferase reporter, 48 h; higher = more signal. (In general: In a reporter assay the amount or activity of a reporter protein is the signal.)
The target of assay [3] is Left-right determination factor 2 (Homo sapiens) (UniProt O00292). The assay can be described thus: small molecules binding LEFTY2 protein – biochemical, small-molecule microarray, 635 nm fluorescence scan, primary screen (AID 1110). Particulars: higher = more signal.
Sequence of Left-right determination factor 2 (Homo sapiens) (O00292 whole entry, looked up): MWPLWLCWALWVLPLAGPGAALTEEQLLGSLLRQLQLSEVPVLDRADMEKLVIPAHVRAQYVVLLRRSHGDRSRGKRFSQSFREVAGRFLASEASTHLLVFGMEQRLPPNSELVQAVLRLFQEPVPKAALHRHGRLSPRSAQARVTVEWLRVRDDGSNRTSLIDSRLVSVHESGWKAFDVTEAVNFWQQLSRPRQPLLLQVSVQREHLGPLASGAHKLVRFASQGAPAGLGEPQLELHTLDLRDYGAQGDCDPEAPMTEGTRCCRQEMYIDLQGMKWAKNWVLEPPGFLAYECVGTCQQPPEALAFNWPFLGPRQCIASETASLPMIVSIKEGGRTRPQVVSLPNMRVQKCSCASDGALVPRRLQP
The target in assay [4] is Calmodulin-1 (Homo sapiens) (UniProt P0DP23). The assay can be described thus: small molecules binding calmodulin-1 with EGTA – biochemical, small-molecule microarray, Cy5-labelled CALM1, profiling panel (AID 1111).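 Further: labelled calmodulin applied in Tris saline Tween buffer holding calcium plus EGTA and DTT.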 Particulars: Cy5-CALM1 binding fluorescence, higher = more signal.
The target is the same in assay [5]. The assay can be described thus: small molecules binding Ca-loaded calmodulin-1 – biochemical, small-molecule microarray, Cy5-labelled CALM1, plus calcium, artefact control for SMM control-protein annotation, profiling panel (AID 1112).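 Further: score merges spot fluorescence with signal to noise from triplicate slides.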 Conditions: Cy5-CALM1 binding fluorescence, higher = more signal.
Assay [6] in a line: probe aWnt5a binding to arrayed compounds – biochemical, biotinylated probe, 635/667 nm fluorescence, primary screen (AID 1113).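 Further: score merges 667 nm fluorescence intensity with signal-to-noise per printed feature.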 Particulars: small-molecule microarray, higher = more signal.
Assay [7] can be described thus: probe aShh binding to arrayed compounds – biochemical, biotinylated probe, 635/667 nm fluorescence, primary screen (AID 1114).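 Further: probe is biotin-labelled aShh protein from a stem cell growth factor screen; measures binding of labelled protein to compounds printed on the slide; score merges feature fluorescence at 667 nm with signal-to-noise.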 Conditions: small-molecule microarray, higher = more signal.
Assay [8] is described as follows: probe aNog binding to arrayed compounds – biochemical, biotinylated probe, 635/667 nm fluorescence, primary screen (AID 1115).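 Further: probe is biotinylated aNog protein used at 0.15 µg/mL for 1 h at 4 C; z-score combines 667 nm fluorescence of each spot with its signal to noise.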 Particulars: small-molecule microarray, higher = more signal.
In assay [9] the target is Torsin-1A-interacting protein 1 (Homo sapiens) (UniProt Q5JTV8). The assay can be described thus: compound microarray binding of lysate hLAP1 – cell lysate, small-molecule microarray, COS7 lysate, 635/667 nm fluorescence, primary screen (AID 1116). Particulars: 635 nm fluorescence, higher = more signal.
Sequence of Torsin-1A-interacting protein 1 (Homo sapiens) (Q5JTV8 whole entry, looked up): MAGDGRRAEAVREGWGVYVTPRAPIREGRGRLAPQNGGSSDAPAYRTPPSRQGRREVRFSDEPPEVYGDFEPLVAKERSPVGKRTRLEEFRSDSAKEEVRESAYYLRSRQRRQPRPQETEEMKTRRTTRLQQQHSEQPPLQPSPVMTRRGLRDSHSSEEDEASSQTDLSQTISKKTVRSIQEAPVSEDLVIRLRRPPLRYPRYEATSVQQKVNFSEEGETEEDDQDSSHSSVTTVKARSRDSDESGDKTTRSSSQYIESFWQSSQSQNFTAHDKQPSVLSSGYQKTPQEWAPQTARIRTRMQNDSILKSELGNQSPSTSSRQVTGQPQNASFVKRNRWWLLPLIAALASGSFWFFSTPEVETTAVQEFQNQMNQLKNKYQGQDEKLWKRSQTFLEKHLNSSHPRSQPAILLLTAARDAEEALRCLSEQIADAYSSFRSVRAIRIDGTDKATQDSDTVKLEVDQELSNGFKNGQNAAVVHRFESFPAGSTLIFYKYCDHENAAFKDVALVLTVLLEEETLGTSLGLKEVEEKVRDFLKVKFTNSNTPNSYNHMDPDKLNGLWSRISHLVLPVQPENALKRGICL
In assay [10] the target is Alpha-bungarotoxin (Bungarus multicinctus) (UniProt P60615). The assay is described as follows: compounds binding labelled alpha-BTX control protein – biochemical, small-molecule microarray, Alexa647 label, 635/667 nm fluorescence, artefact control for SMM control protein annotation, profiling panel (AID 1117). Particulars: alpha-BTX-A647 binding fluorescence, higher = more signal.
Sequence of Alpha-bungarotoxin (Bungarus multicinctus) (P60615 whole entry, looked up): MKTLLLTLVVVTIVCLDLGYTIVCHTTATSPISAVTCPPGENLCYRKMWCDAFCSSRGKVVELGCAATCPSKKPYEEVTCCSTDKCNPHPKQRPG

Another assay has as its target Albumin (Bos taurus) (UniProt P02769). The assay can be described thus: compounds binding labelled BSA control protein – biochemical, small-molecule microarray, Alexa647 label, 635/667 nm fluorescence, artefact control for SMM control protein annotation, profiling panel (AID 1118).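 Further: score merges 667 nm emission intensity and signal-to-noise per printed compound spot.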 Conditions: BSA-A647 binding, fluorescence 635 nm, higher = more signal.
Assay [11] in a line: probe aXIP binding to arrayed compounds – biochemical, NeuroSMM set, 635/667 nm fluorescence, primary screen (AID 1119).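 Further: probe is the protein aXip251-270 applied at 1 µg/mL to compound-printed slides; binding of probe to printed compounds measured as 667 nm fluorescence plus signal to noise.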 Conditions: small-molecule microarray, higher = more signal, called active from +8 up or from −8 down.
Assay [12] can be described thus: probe aNOTCH3 binding on compound microarray – biochemical, small-molecule microarray, 635/667 nm fluorescence, primary screen (AID 1120).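 Further: probe is a biotin-tagged antibody raised against NOTCH3 rather than NOTCH3 protein; score merges spot fluorescence near 667 nm with spot signal to noise.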 Particulars: higher = more signal.
The nature of assay [13]: probe aNOTCH2 binding on compound microarray – biochemical, small-molecule microarray, 635/667 nm fluorescence, primary screen (AID 1121).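 Further: score merges feature fluorescence read at 667 nm with its signal to noise.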 Conditions: higher = more signal.
For assay [14], the target named is Carbonic anhydrase 2 (Homo sapiens) (UniProt P00918). The assay can be described thus: compounds binding carbonic anhydrase 2 – biochemical, small-molecule microarray, Alexa647-labelled CAII, profiling panel (AID 1122). Conditions: CAII-A647 binding fluorescence, higher = more signal.
A short description of assay [15]: COS7 lysate on small-molecule microarray, probe aHis, 635 nm (AID 1123).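 Further: z-score combines 667nm fluorescence intensity with signal-to-noise per printed compound spot.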 Conditions: COS7 cell lysate, fluorescence, higher = more signal.
Assay [16] in a line: probe aLAP1 signal on lysate-treated microarray – cell lysate, small-molecule microarray, COS7 lysate, primary screen (AID 1124).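 Further: lysate comes from COS7 cells expressing LAP1 and is applied at 0.3 µg/mL; score merges spot fluorescence near 667 nm with signal-to-noise over triplicate slides.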 Particulars: probe aLAP1, fluorescence, higher = more signal.
The test system of the next assay is Sam68 (KHDRBS1). The assay is described as follows: compounds binding KHDRBS1 protein – biochemical, small-molecule microarray, 635 nm fluorescence, primary screen (AID 1125).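 Further: score merges 667 nm channel intensity with signal to noise over triplicate slides.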 Conditions: higher = more signal.
Assay [17] has as its system Chordin-like protein 2 (CHRDL2). The assay can be described thus: compounds binding chordin-like 2 – biochemical, small-molecule microarray, 635 nm fluorescence, primary screen (AID 1126).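 Further: printed compound slides probed with Chrdl2 protein at 4 µg/mL for 1 h at 4 C; score merges 667 nm emission intensity with signal to noise over three replicate slides.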 Particulars: fluorescence 635 nm, higher = more signal.
The target of assay [18] is Concanavalin-A (Canavalia ensiformis) (UniProt P02866). The assay is described as follows: compounds binding concanavalin A lectin – biochemical, small-molecule microarray, Alexa647 label, 635 nm, artefact control for SMM control protein annotation, primary screen (AID 1127).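 Further: z combines 667 nm emission intensity with signal-to-noise across three replicate slides.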 Conditions: ConA-A647 binding fluorescence, higher = more signal.
Sequence of Concanavalin-A (Canavalia ensiformis) (P02866 whole entry, looked up): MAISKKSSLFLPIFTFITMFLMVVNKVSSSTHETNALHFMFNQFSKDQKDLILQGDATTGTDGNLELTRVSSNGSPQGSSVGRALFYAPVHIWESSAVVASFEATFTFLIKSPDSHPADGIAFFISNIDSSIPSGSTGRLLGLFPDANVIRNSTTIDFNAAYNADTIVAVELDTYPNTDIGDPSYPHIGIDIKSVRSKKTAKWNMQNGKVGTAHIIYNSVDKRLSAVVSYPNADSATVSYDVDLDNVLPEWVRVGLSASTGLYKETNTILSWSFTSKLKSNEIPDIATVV

Active and inactive are the calls of the source.

Sequence of Albumin (Bos taurus) (P02769 whole entry, looked up): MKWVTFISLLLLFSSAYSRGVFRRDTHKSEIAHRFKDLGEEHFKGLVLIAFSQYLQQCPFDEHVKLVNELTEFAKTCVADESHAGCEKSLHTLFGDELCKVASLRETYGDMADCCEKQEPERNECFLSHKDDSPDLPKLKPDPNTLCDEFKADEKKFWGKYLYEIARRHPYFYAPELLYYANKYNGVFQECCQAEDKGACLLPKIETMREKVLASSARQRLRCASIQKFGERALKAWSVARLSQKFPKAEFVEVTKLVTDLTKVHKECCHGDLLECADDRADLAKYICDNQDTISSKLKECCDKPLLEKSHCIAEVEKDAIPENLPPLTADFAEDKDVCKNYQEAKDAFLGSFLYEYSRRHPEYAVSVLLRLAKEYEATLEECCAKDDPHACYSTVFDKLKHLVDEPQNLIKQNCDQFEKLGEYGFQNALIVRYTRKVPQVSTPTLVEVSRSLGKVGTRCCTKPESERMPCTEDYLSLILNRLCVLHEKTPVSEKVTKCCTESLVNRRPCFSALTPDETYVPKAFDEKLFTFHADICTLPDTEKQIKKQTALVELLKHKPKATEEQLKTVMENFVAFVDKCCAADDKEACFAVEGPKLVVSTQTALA

Regarding `C#C[C@H](O[Si](C#Cc1ccccc1)(C(C)C)C(C)C)c1ccccc1`, the composite z-score in assay [1] is -0.285; in assay [3], -0.962; in [4], -0.226; in [5] it was 0.418; in assay [6], -0.162; in assay [7] it was -0.154. Further, the composite z-score in assay [8] was -0.333; in [9] it was -0.246; in [10] it was 0.821; with Albumin (Bos taurus), 0.0778; in assay [12] it was -0.293; in [13], -0.0743. In addition, the composite z-score in assay [14] was 0.564; in [15] it was 0.0271; in assay [16], 0.252; in the assay on Sam68 (KHDRBS1), 0.0094; in assay [17], -0.429; in assay [18], -0.683. In [2], this compound displayed a z-score of -0.733. Further, the composite Z-score in assay [11] is 0.422 (inactive).
In the case of `O=C(CS)NCCCCCNC(=O)[C@H]1C[C@H]2C(=O)N3CCC[C@H]3C(=O)N2[C@H]1c1ccc(O)cc1`, the composite z-score is -0.295 in assay [1]; 0.679 in assay [3]; 1.45 in assay [4]; 1.22 in [5]; -0.197 in assay [6]; 0.046 in [7]. In addition, the composite z-score in [8] was -0.0207; in [9], 2.97; in [10] it was -1.3; with Albumin (Bos taurus) it was -1.54; in assay [12], -0.229; in assay [13] it was -0.0304. For the same compound, the composite z-score in [14] is 0.729; in [15] it was 0.0961; in assay [16] it was 1.23; with Sam68 (KHDRBS1), -0.305; in assay [17] it was 0.641; in assay [18], -0.736. The compound also had a z-score in assay [2] of 0.0187. Besides, the composite Z-score in [11] is -0.17 (inactive).
For the compound `CCN1C(C)=C(C(=O)OC)[C@@H](c2ccccc2)N2C(=O)[C@@]3(C(=O)OC)O[C@@]12[C@@H]1C(=O)N(C)C(=O)[C@@H]13`, the composite z-score in [1] was -0.592; in assay [3] it was 0.72; in [4], 0.439; in [5], -0.686; in assay [6], -0.0882; in assay [7], -0.283. Besides, the composite z-score in [8] is 0.372; in assay [9], 0.426; in assay [10] it was 1.19; with Albumin (Bos taurus) it was 0.216; in assay [12] it was 0.19; in [13] it was -0.141. Besides, the composite z-score in [14] was determined as 0.752; in [15], 0.32; in [16], 0.164; with Sam68 (KHDRBS1) it was 0.686; in [17], 1.01; in [18] it was 0.418. Besides, the z-score in [2] was -0.0304. In addition, the composite Z-score in assay [11] is 0.0523 (inactive).
For the compound `CO[C@H]1O[C@H](CO)[C@@H](OC(=O)Nc2ccc3c(c2)OCO3)[C@H](OC(=O)Nc2ccccc2)[C@@H]1OC(=O)Nc1ccccc1`, the composite z-score is 1.45 in assay [1]; -0.0553 in assay [3]; 1.01 in assay [4]; -0.677 in [5]; 0.129 in [6]; 0.0796 in assay [7]. For the same compound, the composite z-score was 0.953 in assay [8]; 0.949 in assay [9]; 0.902 in [10]; 0.792 in the assay with Albumin (Bos taurus); -0.004 in assay [12]; -0.0952 in [13]. Further, the composite z-score in assay [14] is 0.743; in assay [15], 3; in [16], 0.982; with Sam68 (KHDRBS1), 1.29; in assay [17], -0.0509; in assay [18], 1.09. In assay [2], this compound gave a z-score of -1.69. The composite Z-score in assay [11] was 0.0474 (inactive).
For `O=C1O[C@@H](c2ccccc2)[C@@H](c2ccccc2)N2[C@@H](c3ccc(O)cc3)[C@]3(C(=O)Nc4ccccc43)[C@@H](C(=O)N3CCN(c4ncccn4)CC3)[C@H]12`, the composite z-score in assay [1] was 0.746; in assay [3], -0.389; in [4], 0.874; in assay [5], 1.09; in assay [6], -0.105; in assay [7], 0.182. For the same compound, the composite z-score in assay [8] was 0.0486; in assay [9], 0.0398; in assay [10], 1.16; with Albumin (Bos taurus), 0.689; in assay [12], -0.122; in assay [13], -0.154. For the same compound, the composite z-score was 0.686 in assay [14]; 0.456 in assay [15]; 0.613 in assay [16]; 0.528 with Sam68 (KHDRBS1); -0.571 in [17]; 0.474 in [18]. This compound displayed a z-score in [2] of -1.91. The composite Z-score in [11] is 5.4 (inactive).
Turning to `C=CCC(OC(C)=O)[C@@H]1[C@@H](N(Cc2ccc(-c3ccccc3)cc2)C(=O)c2ccc(-c3ccccc3)cc2)c2cc(OCCCO)ccc2N1C(=O)Cc1ccc(OC)cc1` (stereo not given in full), the composite z-score in [1] worked out at 0.273; in [3], 0.241; in [4] it was 0.165; in assay [5], 0.229; in assay [6], 0.164; in assay [7] it was 0.011. The composite z-score in [8] is 0.0921; in assay [9], -0.209; in assay [10], 0.265; with Albumin (Bos taurus) it was 0.4; in [12], 0.0065; in assay [13] it was -0.183. The composite z-score in assay [14] was 0.0703; in assay [15], 0.0095; in assay [16], 0.061; in the assay on Sam68 (KHDRBS1), 0.0768; in assay [17], -0.0682; in assay [18] it was 0.411. In addition, in assay [2], the z-score was -1.57. For the same compound, in assay [11], the composite Z-score was 0.344 (inactive).
